PI5P4Ka inh: PI5P4K alpha (human) kinase inhibition; P48426; PI5P4Kalpha enzyme, ADP-Glo luminescence, 60 min; active compounds read low; max response, %; 330,000 compounds, 1.2% hits; AID 652105; active = max response of -50% or lower; inconclusive = between -30% and -50%; inactive = -30% or higher; note: value at the top dose of about 77 µM; % is set by controls: 0 for no effect and ±100 for the full control effect
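Reactions run in 0.038 M HEPES pH 7.4, 0.28 mM EGTA, 0.1% CHAPS and 5% DMSO, with PI5P4Kalpha, substrate, compound and 5 microM ATP final, one hour at room temperature. Readout is ADP-Glo luminescence.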
Pol kappa inh-1: inhibitors of human DNA polymerase kappa | Q9UBT6 | Potency, µM (series often up to 107 µM), for inactives: at the top dose activity, negative = inhibition, hits mostly inhibitors | purified Pol kappa, fluorescent DNA synthesis assay, 10 min | 400,000 compounds, 0.53% hits; note: potency is the fitted concentration of half-maximal effect; % is set by controls: 0 for no effect and ±100 for the full control effect
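Kinetic fluorescence screen: compound preincubated 15 min RT with 10 nM enzyme; 50 nM substrate (final) initiates; reads at 0/10 min.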
Pol eta inh-1: inhibitors of human DNA polymerase eta | recombinant Pol eta, fluorescent DNA replication assay | 390,000 compounds, 1.2% hits | Q9Y253 | Potency, µM (titrated, usually from 114 µM), for inactives: at the highest dose activity change, negative = inhibition, actives largely listed as inhibitors | AID 588591; note: potency is the fitted concentration of half-maximal effect; % is set by controls: 0 for no effect and ±100 for the full control effect
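Pol eta at 10 nM preincubated with compounds 15 min at room temperature; reaction started with fluorescent substrate (50 nM final) and read kinetically at 0 and 10 min.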
POLB inh: DNA polymerase beta (human) inhibition. Potency, µM (titrated, usually from 114 µM), inactives show at the highest dose activity change, negative = inhibition, actives largely listed as inhibitors. Pol beta primer extension/strand displacement, fluorescence kinetic. 340,000 compounds, 1.3% hits. P06746; note: potency is the fitted concentration of half-maximal effect; % is set by controls: 0 for no effect and ±100 for the full control effect
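Homogeneous kinetic assay of primer extension and strand displacement by 10 nM Pol beta, preincubated 15 min at room temperature with compound before 50 nM substrate (final) was added. Read at 0 and 10 min; four-parameter Hill fit.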
WRN inhibitor: WRN helicase (human) inhibition. Q14191. WRN helicase unwinding, fluorescent forked duplex, kinetic. Potency, µM (top dose mostly 114 µM), without a hit: top-dose activity change, negative = inhibition, hits mostly inhibitors. 360,000 compounds, 0.46% hits; note: potency is the fitted concentration of half-maximal effect; % is set by controls: 0 for no effect and ±100 for the full control effect; nearly all actives have a fitted effect of over 55% in size
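Kinetic fluorescence helicase assay: unwinding of a quenched forked DNA duplex (100 nM final) with 2 mM ATP final raises red fluorescence (525/598 nm). Compounds sat 15 min at room temperature with 20 nM WRN beforehand.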
Pol iota inh: DNA polymerase iota (human) inhibition | Pol iota fluorescent replication assay, 10 min | 390,000 compounds, 1% hits | Q9UNA4 | Potency, µM (doses to about 115 µM), for the others: at the highest dose activity, negative = inhibition, most hits filed as inhibitors; note: potency is the fitted concentration of half-maximal effect
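Fluorescent replication assay read twice, at 0 min and 10 min after adding 50 nM (final) substrate. Enzyme (10 nM) and compounds were first incubated 15 min at room temperature; enzyme-free buffer wells were negative controls.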
Pol kappa inh-2: confirmation of human DNA polymerase kappa inhibitors; shares compounds with Pol eta inh-1; purified Pol-kappa, fluorescent strand-displacement substrate; AID 720501; Potency, µM, usual class: inhibitors; 920 compounds, 76% hits; note: potency is the fitted concentration of half-maximal effect
Pol eta inh-2: confirmation of human DNA polymerase eta inhibitors; shares compounds with Pol eta inh-1; Pol eta primer extension, TAMRA/BHQ fluorescence, 10 min; Potency, µM, most hits filed as inhibitors; AID 720502; 2,600 compounds, 64% hits; note: potency is the fitted concentration of half-maximal effect
Starred values were filed as active, the others as inactive; ? = inconclusive; nt = no result shown; [ ] = dose if it differs, or a comment. In the library only some 2.8% were active in any assay of this set; here they are far more common. Unless noted, calls come from the whole dose curve; as a rule, active = well fitted curve in the direction sought with a large enough effect; inconclusive = small, poorly fitted or top-dose-only effect, or another doubt; inactive = no such curve, though single readings can be large; an effect the other way counts as inactive or inconclusive.

SMILES	PI5P4Ka inh	Pol kappa inh-1	Pol eta inh-1	POLB inh	WRN inhibitor	Pol iota inh	Pol eta inh-2	others
Cc1ccc2c(=O)cc(C(=O)Nc3ccc(S(=O)(=O)N4CCC(C)CC4)cc3)oc2c1C	nt	-4%	-4%	26%	nt	-9%	nt
Cc1cccc(N2CCN(CC(=O)NCc3ccccc3)CC2)c1C	-5	-7%	-14%	24%	-2%	-18%	nt
Cc1cc(C)cc(NC(=O)NCc2noc3ccccc23)c1	nt	-5%	-9%	1%	nt	24%	nt
COc1ccc(NC(=O)C2CCCN(c3nnc(C)c4c(C)n(-c5ccccc5)nc34)C2)cc1Cl (stereo unspecified)	nt	?	35µM*	71µM*	nt	-30%	?	Pol kappa inh-2=17*
CCn1cc(/C=C(\NC(=O)c2cc(OC)c(OC)c(OC)c2)C(=O)NCCCn2ccnc2)c2ccccc21	nt	0%	-5%	25%	nt	9%	nt
O=[N+]([O-])c1ccc2c([N+](=O)[O-])ccc3c2c1CC3	-74*	nt	14µM*	nt	0%[11.6 µM]	nt	76*
Cc1cc(C)n(CC(=O)NC2C(=O)N3C(C(=O)O)=C(CSc4nnc(C)s4)CSC23)n1 (stereo unspecified)	-3	-15%	22µM*	?	-9%[11.6 µM]	-14%	?
CCCS(=O)(=O)c1ncc(Cl)c(C(=O)N(Cc2ccccc2)Cc2ccco2)n1	nt	-5%	-15%	-3%	nt	?	nt
CCN(CC)S(=O)(=O)c1ccc(N2CCCCC2)c(NC(=O)/C=C/c2ccc(OC)c(OC)c2)c1	7	-10%	-21%	7%	-22%[57.1 µM]	16%	nt
CC(=O)N1c2ccc(S(=O)(=O)NCCC(=O)Nc3ccc(C)cc3Br)cc2CC1C (stereo unspecified)	nt	-1%	-23%	-2%	nt	37%	nt
COc1ccccc1CNC(=O)C1CCN(S(=O)(=O)c2ccc(N3CCCC3=O)cc2)CC1	4	-5%	-5%	55%	-5%	-15%	nt
Cc1ccc(C(=O)NCc2occc2C(=O)O)o1	nt	?	28µM*	20µM*	-7%[11.6 µM]	?	30*	Pol kappa inh-2=24*
COC(=O)c1ccc(NC(=O)CC2C(=O)N(c3cccc(OC)c3)C(=O)N2Cc2ccco2)cc1 (stereo unspecified)	nt	-18%	-15%	3%	nt	38%	nt
COc1ccc2cc(-c3nc4ccc(C(=O)O)cc4[nH]3)c(=O)oc2c1	nt	-8%[60.1 µM]	45µM*	?	nt	?	?	Pol kappa inh-2=21*
O=C(C[n+]1csc2ccccc21)c1ccc(I)cc1	nt	-6%	nt	nt	nt	-6%	nt
Cc1ccc(C(=O)/C=C/c2cc(Br)cc(Br)c2O)o1	-28	-12%	50µM*	?	79µM*	?	?
O=C(COc1ccccc1)Nc1ccc(S(=O)(=O)NCc2ccco2)cc1	?	?	18µM*	45µM*	-32%[57.1 µM]	?	?
CC(=O)Nc1ccc(NS(=O)(=O)c2ccc(-c3cnc(C4CC4)o3)cc2)cc1	-6	-29%	-6%	5%	2%	19%	nt
COc1ccc(Cl)cc1NC(=O)CSc1nc(=O)n(Cc2ccco2)c2c1CCC2	nt	-6%[60.1 µM]	-22%	0%	nt	32%	nt
O=C(CN1CCN(C/C=C/c2ccccc2)CC1)NC(=O)NC1CCCCC1	0	11%	-23%	10%	1%	80%	nt
O=C(Nc1ccc(Br)cc1Cl)c1cnccn1	nt	-34%	40µM*	5%	?	?	76*

High-throughput results: PubChem BioAssay, National Center for Advancing Translational Sciences (NCATS)
